About 8,800 targets were measured; listed, in parts, are those with a hit and a random draw of the rest. About 0.5% of all pairs of compound and target were hits.
Key:
Assay in all cases: log2 fold change, soluble protein after heating vs DMSO (PISA); higher = thermal stabilisation; K562 lysate, 10 uM; active = over 0.2 and 3.5 SD of the protein, either way, in both replicates (recomputed)
[1] = compound: CCN(CCCOc1ccc2c(Nc3cc(CC(=O)Nc4cccc(F)c4)[nH]n3)ncnc2c1)CCOP(=O)(O)O [barasertib]
Method in brief: (§1)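 Soluble protein was defined as the supernatant remaining after 21,000xg for 90 min, following pooling of heated aliquots and adjustment to 0.5% NP-40 at 4°C. Before that, crude K562 extract at 1 mg/mL protein in PBS pH 7.4 with 1 mM MgCl2 was treated with 10 μM compound for 30 min and heated for 3 min across 48°C-58°C. Quantification used TMTpro 16plex LC-MS/MS with channel sums equalised, and values are log-two fold changes in thermal stability relative to solvent controls from duplicates.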

[2] = compound: CC[C@@H]1C(=O)N(C)c2cnc(Nc3ccc(C(=O)NC4CCN(C)CC4)cc3OC)nc2N1C1CCCC1
Method in brief: as §1

[3] = compound: CCn1c(C(=O)N(C2CC2)C2CC2)cc2c3c(ncn3C)c(Nc3cc(C)n(C)n3)nc21
Method in brief: as §1

[4] = compound: CN1CCN(c2nc(C3=C(c4c[nH]c5ccccc45)C(=O)NC3=O)c3ccccc3n2)CC1 [sotrastaurin]
Method in brief: as §1

[5] = compound: CN1CCc2c(c3ccccc3n2Cc2ccc(C(=O)NO)cc2)C1 [Tubastatin A]
Method in brief: as §1

[6] = compound: CNC(=O)C1=CC=CC=C1NC2=NC(=NC=C2Cl)NC3=C(C=C(C=C3)N4CCOCC4)OC
Method in brief: as §1

[7] = compound: COC(=O)N[C@@H](C)CNc1nccc(-c2cn(C(C)C)nc2-c2cc(Cl)cc(NS(C)(=O)=O)c2F)n1 [encorafenib]
Method in brief: as §1

[8] = compound: COC(=O)[C@H](CCSC)NC(=O)C1=C(C=C(C=C1)NC[C@H](CS)N)C2=CC=CC=C2
Method in brief: as §1

[9] = compound: CCCS(=O)(=O)Nc1ccc(F)c(C(=O)c2c[nH]c3ncc(-c4ccc(Cl)cc4)cc23)c1F [vemurafenib]
Method in brief: as §1

[10] = compound: CCn1cc(-c2ccnc3[nH]c(-c4cccc(CN(C)C)c4)cc23)c(-c2ccc(NC(=O)N(C)C)cc2)n1
Method in brief: as §1

[11] = compound: CN1CCC(CNc2ccc3ncc(-c4cccc(OC(F)(F)F)c4)n3n2)CC1
Method in brief: as §1

[12] = compound: CN1CCN(CCOc2cc(OC3CCOCC3)c3c(Nc4c(Cl)ccc5c4OCO5)ncnc3c2)CC1 [saracatinib]
Method in brief: as §1

[13] = compound: CN1CC[C@H](c2c(O)cc(O)c3c(=O)cc(-c4ccccc4Cl)oc23)[C@H](O)C1 [alvocidib]
Method in brief: as §1

[14] = compound: CNC(=O)c1ccc(Nc2ncc(C(F)(F)F)c(NCc3nccnc3N(C)S(C)(=O)=O)n2)cc1 [defactinib]
Method in brief: as §1

[15] = compound: CNc1nc(-c2ccc3c(N)n[nH]c3c2)cc(N2C[C@@H](C(=O)NC3CCCCC3)CC[C@H]2C)n1
Method in brief: as §1

[16] = compound: COc1cc(Nc2ncc3c(n2)-c2ccc(Cl)cc2C(c2c(F)cccc2OC)=NC3)ccc1C(=O)O [alisertib]
Method in brief: as §1

[17] = compound: COc1cc2ncnc(Nc3ccc(F)c(Cl)c3)c2cc1OCCCN1CCOCC1 [gefitinib]
Method in brief: as §1

[18] = compound: CCCS(=O)(=O)Nc1ccc(F)c(C(=O)c2c[nH]c3ncc(Cl)cc23)c1F
Method in brief: as §1

[19] = compound: CC[C@@H]1C(=O)N(C)c2cnc(Nc3ccc(C(=O)N[C@H]4CC[C@H](N5CCN(CC6CC6)CC5)CC4)cc3OC)nc2N1C(C)C [volasertib]
Method in brief: as §1

[20] = compound: COc1cc2nc(-c3cc(F)ccc3O)nc(N[C@@H]3CNC[C@H]3C(C)(C)O)c2cc1OC
Method in brief: as §1

Measured: log2 fold change

CCDC130 (UniProt P13994)
inactive: [1] 0.045 | [2] 0.036 | [3] -0.027 | [4] 0.147 | [5] -0.066 | [6] -0.275 | [7] -0.015 | [8] 0.09

CDK17 isoform 2 (UniProt Q00537)
active: [13] 0.599
inactive: [9] -0.115 | [1] 0.011 | [2] -0.078 | [3] -0.007 | [10] 0.091 | [11] -0.299 | [12] -0.017 | [4] 0.03 | [5] -0.015 | [6] -0.051 | [14] 0.139 | [15] -0.018 | [7] 0.099 | [8] -0.129 | [16] -0.121 | [17] -0.132

CCAR2 (UniProt G3V119)
inactive: [18] 0.087 | [19] -0.074 | [20] -0.032

BCORL1 isoform 3 (UniProt Q5H9F3)
inactive: [9] 0.123 | [2] -0.033 | [3] -0.018 | [10] -0.546 | [11] 0.344 | [12] -0.082 | [4] -0.099 | [13] -0.328 | [5] -0.006 | [6] -0.064 | [14] -0.213 | [15] 0.113 | [7] 0.022 | [8] 0.021

CDAN1 (UniProt H3BPZ6)
inactive: [4] 0.175

B3GALT6 (UniProt Q96L58)
inactive: [1] 0.002 | [3] 0.115 | [12] -0.172 | [4] 0.067 | [5] 0.051 | [6] -0.025 | [15] 0.059

BUD13 (UniProt Q9BRD0)
inactive: [1] 0.092 | [2] -0.07 | [3] -0.037 | [10] 0.076 | [11] -0.064 | [12] 0.096 | [4] 0.025 | [13] 0.033 | [5] -0.015 | [6] -0.022 | [15] 0.068 | [7] 0.007 | [8] 0.004 | [16] 0.017 | [17] 0.108

CAD (UniProt H7BZB3)
inactive: [9] -0.063 | [2] 0.144 | [10] -0.02 | [11] -0.027 | [13] 0.005 | [6] 0.28 | [14] 0.036 | [7] 0.113 | [8] 0.059

CAPNS1 (UniProt U3KPR7)
inactive: [18] -0.125 | [1] 0.424 | [19] -0.01 | [16] -0.069 | [20] 0.024 | [17] 0.165

CHD9 (UniProt Q3L8U1)
active: [10] 1.88
inactive: [9] -0.028 | [3] -0.139 | [11] -0.122 | [12] 0.114 | [4] 0.17 | [13] 0.027 | [5] 0.055 | [6] -0.064 | [14] -0.147 | [15] -0.137 | [16] -0.369 | [17] 0.111

C3AR1 (UniProt Q16581)
active: [10] -0.664
inactive: [1] -0.172 | [11] -0.286 | [4] -0.004 | [13] 0.055 | [16] 0.358 | [17] 0.053

BMT2 (UniProt Q1RMZ1)
Chain of UniProt Q1RMZ1 (Q1RMZ1 whole entry, looked up): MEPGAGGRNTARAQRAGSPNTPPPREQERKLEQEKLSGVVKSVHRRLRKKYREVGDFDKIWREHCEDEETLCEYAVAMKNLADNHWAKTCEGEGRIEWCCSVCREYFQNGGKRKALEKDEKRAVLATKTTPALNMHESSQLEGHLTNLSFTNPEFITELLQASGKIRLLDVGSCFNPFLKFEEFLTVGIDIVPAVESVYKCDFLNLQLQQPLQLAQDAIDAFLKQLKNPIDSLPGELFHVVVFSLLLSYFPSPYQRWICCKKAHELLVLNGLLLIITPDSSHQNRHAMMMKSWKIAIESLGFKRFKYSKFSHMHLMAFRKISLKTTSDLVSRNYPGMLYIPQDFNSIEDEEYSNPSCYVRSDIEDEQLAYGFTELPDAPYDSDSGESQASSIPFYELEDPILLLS
inactive: [10] 0.004 | [11] 0.096 | [13] -0.004 | [16] 0.025 | [17] -0.27

C9orf72 (UniProt Q96LT7)
active: [8] 0.259
inactive: [18] -0.03 | [1] -0.091 | [2] 0.034 | [19] 0.088 | [3] 0.022 | [10] -0.065 | [11] -0.015 | [12] 0.082 | [4] 0.011 | [13] 0.001 | [5] 0 | [6] -0.036 | [15] 0.058 | [7] 0.125 | [16] 0.014 | [20] 0.102 | [17] -0.106

ATE1 (UniProt O95260)
inactive: [18] 0.061 | [1] -0.051 | [19] 0.002 | [10] 0.082 | [11] 0.003 | [4] 0.021 | [13] -0.024 | [20] 0.044

BICRA (UniProt Q9NZM4)
Chain of UniProt Q9NZM4 (Q9NZM4 whole entry, looked up): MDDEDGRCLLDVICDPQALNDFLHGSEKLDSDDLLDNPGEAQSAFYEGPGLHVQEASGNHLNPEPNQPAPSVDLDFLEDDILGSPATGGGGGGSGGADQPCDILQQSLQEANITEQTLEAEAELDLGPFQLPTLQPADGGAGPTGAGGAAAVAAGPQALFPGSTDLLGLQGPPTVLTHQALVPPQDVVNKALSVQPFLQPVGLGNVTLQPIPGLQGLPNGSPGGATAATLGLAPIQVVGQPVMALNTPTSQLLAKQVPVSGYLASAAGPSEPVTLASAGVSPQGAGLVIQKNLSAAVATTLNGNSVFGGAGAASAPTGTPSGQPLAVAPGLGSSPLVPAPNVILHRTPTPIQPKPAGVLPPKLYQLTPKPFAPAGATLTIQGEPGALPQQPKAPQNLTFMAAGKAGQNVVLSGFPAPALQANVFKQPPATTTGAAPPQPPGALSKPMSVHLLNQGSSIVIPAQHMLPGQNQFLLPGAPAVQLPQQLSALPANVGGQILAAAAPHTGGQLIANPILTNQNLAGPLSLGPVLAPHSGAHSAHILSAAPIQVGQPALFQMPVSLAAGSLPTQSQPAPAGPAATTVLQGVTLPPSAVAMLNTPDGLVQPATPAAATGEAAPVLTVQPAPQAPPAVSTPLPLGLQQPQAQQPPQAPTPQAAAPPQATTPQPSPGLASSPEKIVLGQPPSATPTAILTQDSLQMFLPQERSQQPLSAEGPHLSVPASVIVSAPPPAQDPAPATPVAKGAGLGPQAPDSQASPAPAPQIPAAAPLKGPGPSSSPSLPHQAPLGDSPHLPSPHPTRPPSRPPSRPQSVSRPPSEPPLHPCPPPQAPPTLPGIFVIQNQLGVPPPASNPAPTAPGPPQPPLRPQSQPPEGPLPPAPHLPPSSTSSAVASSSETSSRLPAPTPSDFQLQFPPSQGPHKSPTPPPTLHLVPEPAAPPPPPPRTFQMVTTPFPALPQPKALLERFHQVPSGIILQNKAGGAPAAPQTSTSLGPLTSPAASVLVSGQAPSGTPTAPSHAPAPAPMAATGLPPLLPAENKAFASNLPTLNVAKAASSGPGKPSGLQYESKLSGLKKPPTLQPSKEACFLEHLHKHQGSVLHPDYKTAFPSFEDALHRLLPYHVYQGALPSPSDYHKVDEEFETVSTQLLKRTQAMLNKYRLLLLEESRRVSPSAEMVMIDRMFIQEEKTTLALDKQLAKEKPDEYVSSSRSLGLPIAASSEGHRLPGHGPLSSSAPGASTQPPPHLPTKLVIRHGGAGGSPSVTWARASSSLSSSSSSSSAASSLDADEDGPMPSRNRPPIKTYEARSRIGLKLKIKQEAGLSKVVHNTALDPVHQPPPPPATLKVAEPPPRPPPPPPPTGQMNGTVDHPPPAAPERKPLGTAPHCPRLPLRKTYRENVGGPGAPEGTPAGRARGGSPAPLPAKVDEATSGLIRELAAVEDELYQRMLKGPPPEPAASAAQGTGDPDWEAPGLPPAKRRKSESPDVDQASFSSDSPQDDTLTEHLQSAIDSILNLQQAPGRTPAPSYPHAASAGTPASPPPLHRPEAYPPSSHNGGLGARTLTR
inactive: [18] 0.055 | [1] 0.165 | [19] 0.036 | [3] -0.233 | [10] -0.133 | [11] -0.048 | [12] 0.02 | [4] 0 | [13] -0.113 | [5] 0.335 | [6] 0.101 | [20] 0.132
active: [15] 0.884

ATXN2 (UniProt F8WB06)
inactive: [12] -0.088 | [15] -0.09

CCP110 (UniProt O43303)
Chain of UniProt O43303 (O43303 whole entry, looked up): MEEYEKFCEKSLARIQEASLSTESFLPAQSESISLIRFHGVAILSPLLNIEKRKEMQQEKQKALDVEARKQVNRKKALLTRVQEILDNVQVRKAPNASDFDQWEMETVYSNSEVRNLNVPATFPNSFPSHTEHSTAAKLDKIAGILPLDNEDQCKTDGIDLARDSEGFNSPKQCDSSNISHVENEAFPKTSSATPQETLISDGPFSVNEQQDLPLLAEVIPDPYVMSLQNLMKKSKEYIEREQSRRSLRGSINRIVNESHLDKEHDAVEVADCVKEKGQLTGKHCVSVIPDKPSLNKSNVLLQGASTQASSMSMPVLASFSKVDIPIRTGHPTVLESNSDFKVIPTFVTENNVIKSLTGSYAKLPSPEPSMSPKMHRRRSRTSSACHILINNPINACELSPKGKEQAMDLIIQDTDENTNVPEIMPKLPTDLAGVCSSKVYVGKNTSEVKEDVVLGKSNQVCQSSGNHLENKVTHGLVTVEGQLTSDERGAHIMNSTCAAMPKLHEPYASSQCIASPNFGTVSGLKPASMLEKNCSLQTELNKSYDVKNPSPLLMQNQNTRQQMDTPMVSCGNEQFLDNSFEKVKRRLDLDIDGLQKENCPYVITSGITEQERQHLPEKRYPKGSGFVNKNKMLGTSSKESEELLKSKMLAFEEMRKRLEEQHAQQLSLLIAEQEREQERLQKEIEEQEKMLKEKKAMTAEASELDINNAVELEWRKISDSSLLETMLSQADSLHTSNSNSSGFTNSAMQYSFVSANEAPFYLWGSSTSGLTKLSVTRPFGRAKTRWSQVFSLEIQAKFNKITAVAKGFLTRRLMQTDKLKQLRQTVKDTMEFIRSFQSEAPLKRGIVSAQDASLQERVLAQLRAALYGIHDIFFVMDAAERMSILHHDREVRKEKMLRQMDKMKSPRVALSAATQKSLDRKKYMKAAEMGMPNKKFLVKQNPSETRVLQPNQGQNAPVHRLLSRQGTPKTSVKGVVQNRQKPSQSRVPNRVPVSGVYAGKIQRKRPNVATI
inactive: [9] -0.202 | [1] 0.07 | [2] -0.141 | [3] -0.022 | [12] -0.06 | [4] 0.005 | [5] -0.045 | [6] -0.115 | [14] 0.181 | [15] 0.008 | [7] 0.075 | [8] 0.125

BNIP3 (UniProt Q12983)
inactive: [18] 0.035 | [1] -0.037 | [2] 0.069 | [19] 0.116 | [3] -0.023 | [10] -0.307 | [11] 0.149 | [12] 0.118 | [4] 0.03 | [13] -0.065 | [5] -0.058 | [6] 0.076 | [15] 0.081 | [7] 0.015 | [8] 0.018 | [16] -0.043 | [20] -0.128 | [17] 0.021

ATG4D (UniProt Q86TL0)
inactive: [1] -0.074 | [2] 0.055 | [3] 0.116 | [12] -0.188 | [4] 0.058 | [5] -0.09 | [15] -0.008 | [7] -0.031 | [8] -0.155

C6orf120 (UniProt Q7Z4R8)
inactive: [18] -0.127 | [1] 0.096 | [19] 0.051 | [10] -0.005 | [11] 0.049 | [12] 0.004 | [13] 0.096 | [6] 0.031 | [15] 0.066 | [20] -0.026

CEP128 (UniProt Q6ZU80)
Chain of UniProt Q6ZU80 (Q6ZU80 whole entry, looked up): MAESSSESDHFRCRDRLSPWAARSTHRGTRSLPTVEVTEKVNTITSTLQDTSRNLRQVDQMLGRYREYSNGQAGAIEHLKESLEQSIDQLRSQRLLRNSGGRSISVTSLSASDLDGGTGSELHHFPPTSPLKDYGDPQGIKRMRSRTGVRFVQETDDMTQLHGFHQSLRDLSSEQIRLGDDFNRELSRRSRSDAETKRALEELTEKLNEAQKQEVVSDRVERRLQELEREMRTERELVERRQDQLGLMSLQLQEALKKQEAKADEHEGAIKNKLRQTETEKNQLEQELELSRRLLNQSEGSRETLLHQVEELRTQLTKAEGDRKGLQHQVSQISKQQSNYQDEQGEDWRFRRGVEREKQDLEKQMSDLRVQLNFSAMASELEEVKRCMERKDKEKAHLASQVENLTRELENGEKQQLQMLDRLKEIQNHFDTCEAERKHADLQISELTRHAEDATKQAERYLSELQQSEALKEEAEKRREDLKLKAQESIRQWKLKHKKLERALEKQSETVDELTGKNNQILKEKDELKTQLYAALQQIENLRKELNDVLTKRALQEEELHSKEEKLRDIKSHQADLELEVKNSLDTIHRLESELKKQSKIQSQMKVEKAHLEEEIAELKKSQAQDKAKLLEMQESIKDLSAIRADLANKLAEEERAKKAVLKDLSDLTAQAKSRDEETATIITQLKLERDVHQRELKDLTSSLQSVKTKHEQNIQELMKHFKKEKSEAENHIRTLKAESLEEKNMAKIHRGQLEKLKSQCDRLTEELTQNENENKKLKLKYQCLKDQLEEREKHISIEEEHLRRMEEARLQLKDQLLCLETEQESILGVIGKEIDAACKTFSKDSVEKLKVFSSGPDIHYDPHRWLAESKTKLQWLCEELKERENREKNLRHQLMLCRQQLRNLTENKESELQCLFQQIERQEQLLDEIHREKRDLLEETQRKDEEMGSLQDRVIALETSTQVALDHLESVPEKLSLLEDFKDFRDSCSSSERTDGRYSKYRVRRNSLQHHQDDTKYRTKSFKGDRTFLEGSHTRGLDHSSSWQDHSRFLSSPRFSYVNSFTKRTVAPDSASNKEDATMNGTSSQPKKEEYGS
inactive: [9] -0.025 | [1] 0.124 | [2] -0.132 | [3] 0.375 | [11] 0.369 | [12] 0.07 | [13] -0.294 | [5] 0.565 | [14] -0.052 | [15] -0.037 | [7] 0.064 | [8] 0.031
active: [10] -1.27

CCND3 (UniProt P30281)
Chain of UniProt P30281 (P30281 whole entry, looked up): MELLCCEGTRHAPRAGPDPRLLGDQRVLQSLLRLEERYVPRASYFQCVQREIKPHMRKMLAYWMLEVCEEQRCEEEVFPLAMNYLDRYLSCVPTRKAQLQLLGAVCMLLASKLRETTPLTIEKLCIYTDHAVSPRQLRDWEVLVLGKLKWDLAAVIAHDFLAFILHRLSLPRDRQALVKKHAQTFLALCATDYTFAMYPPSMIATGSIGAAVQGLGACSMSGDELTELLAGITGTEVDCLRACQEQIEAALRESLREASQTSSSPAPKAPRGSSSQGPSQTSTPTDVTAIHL
inactive: [1] 0.014 | [2] -0.056 | [3] -0.112 | [10] -0.116 | [11] 0.075 | [12] 0.086 | [4] 0.016 | [13] 0.144 | [5] -0.001 | [6] 0.024 | [15] 0.037 | [7] 0.081 | [8] -0.128 | [16] 0.073 | [17] 0.201

CEP57L1 (UniProt Q8IYX8)
inactive: [1] -0.06 | [2] 0.227 | [3] 0.044 | [10] -0.028 | [11] -0.066 | [12] -0.065 | [4] -0.007 | [13] -0.024 | [5] -0.143 | [6] 0.141 | [15] -0.09 | [7] 0.118 | [8] -0.023 | [16] -0.003 | [17] -0.038

ATPSCKMT (UniProt Q6P4H8)
inactive: [1] -0.019 | [2] 0.171 | [3] 0.077 | [12] 0.053 | [4] -0.007 | [15] -0.027 | [7] -0.176 | [8] 0.17
active: [5] -0.368

BBS7 (UniProt Q8IWZ6)
Chain of UniProt Q8IWZ6 (Q8IWZ6 whole entry, looked up): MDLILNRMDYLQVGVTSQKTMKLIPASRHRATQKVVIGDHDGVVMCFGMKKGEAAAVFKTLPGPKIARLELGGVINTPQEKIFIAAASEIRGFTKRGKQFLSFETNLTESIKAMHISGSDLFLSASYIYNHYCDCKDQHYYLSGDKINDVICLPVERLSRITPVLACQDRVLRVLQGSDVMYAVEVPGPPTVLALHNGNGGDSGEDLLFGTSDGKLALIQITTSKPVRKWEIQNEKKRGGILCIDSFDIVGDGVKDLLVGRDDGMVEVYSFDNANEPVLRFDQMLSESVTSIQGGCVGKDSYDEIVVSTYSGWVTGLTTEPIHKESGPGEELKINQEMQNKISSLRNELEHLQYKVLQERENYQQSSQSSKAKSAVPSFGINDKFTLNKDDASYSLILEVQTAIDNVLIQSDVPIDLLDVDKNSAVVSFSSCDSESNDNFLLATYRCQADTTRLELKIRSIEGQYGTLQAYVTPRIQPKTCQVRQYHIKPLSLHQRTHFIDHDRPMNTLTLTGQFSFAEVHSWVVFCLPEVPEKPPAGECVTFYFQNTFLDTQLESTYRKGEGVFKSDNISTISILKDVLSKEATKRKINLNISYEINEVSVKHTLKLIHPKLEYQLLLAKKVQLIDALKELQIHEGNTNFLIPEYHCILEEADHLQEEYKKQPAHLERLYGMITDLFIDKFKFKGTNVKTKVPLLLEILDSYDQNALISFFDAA
inactive: [9] 0.375 | [2] -0.082 | [3] 0.026 | [10] -0.255 | [11] 0.067 | [12] 0.217 | [4] 0.044 | [13] 0.027 | [5] -0.123 | [6] -0.028 | [14] -0.212 | [15] -0.042 | [7] 0.024 | [8] 0.091 | [16] 0.123 | [17] -0.016

CARHSP1 (UniProt H3BNU9)
inactive: [18] 0.032 | [1] 0.246 | [19] -0.161 | [10] 0.16 | [11] -0.522 | [13] -0.027 | [16] -0.107 | [20] -0.003 | [17] -0.213
